HCV inhibitor: qHTS Assay for Inhibitors of Hepatitis C Virus (HCV). Huh7.5.1 HCVcc-Cre infection, luciferase reporter, 44 h. 340,000 compounds, 3.4% hits. Potency, µM (series often up to 41.8 µM), hits mostly inhibitors
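Reporter virus HCVcc-Cre (~0.5 moi) infects cells exposed to compound; seeding density 1,000 cells/well with 4 h settling beforehand. Luminescence, 15 sec read, taken 44 h post-infection following a 15 min RT substrate incubation.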
FMDV antiviral: High Throughput Screening for Foot and Mouth Disease Virus Antivirals; 410,000 compounds, 1.2% hits; FMDV antiviral cell-based qHTS; AID 1159524, 2015; Potency, µM (titrated, usually from 57.9 µM), most hits filed as inhibitors; calls by dose curve; tested in HEK293T cells; also: read-out not given here; nearly all actives have a fitted effect of over 45% in size
Vaccinia Venus: qHTS for Stage-Specific Inhibitors of Vaccinia Orthopoxvirus: Venus Reporter Primary qHTS | 330,000 compounds, 0.46% hits | Vaccinia virus Venus reporter expression, fluorescence | Potency, µM (top dose mostly 36.5 µM), actives largely listed as inhibitors; calls by dose curve; tested in A549 cells; also: nearly all actives have a fitted effect of over 30% in size
VACV mCherry inh: qHTS for Stage-Specific Inhibitors of Vaccinia Orthopoxvirus: mCherry Reporter Primary qHTS; Vaccinia virus mCherry reporter infection, fluorescence; 310,000 compounds, 0.63% hits; AID 720579, 2013; Potency, µM (highest dose often 36.5 µM), actives largely listed as inhibitors; calls by dose curve; tested in A549 cells; also: nearly all actives have a fitted effect of over 35% in size
Sm TGR inh: qHTS Assay for the Inhibitors of Schistosoma Mansoni Peroxiredoxins; Schistosoma mansoni thioredoxin glutathione reductase (TGR), Q962Y6; purified TGR, DTNB reduction, TNB absorbance 405 nm; Potency, µM (highest dose often 114 µM), most hits filed as inhibitors; 360,000 compounds, 3% hits; also: nearly all actives have a fitted effect of over 60% in size
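First, TGR (20 nM dispensed) and NADPH were mixed with compound. Second, a 15 min room-temperature incubation followed. Third, further NADPH and then DTNB were added to start the reaction. Finally, TNB absorbance was monitored kinetically.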
HCMV inh: qHTS Assay for inhibitors of the human cytomegalovirus (HCMV) | activity change, negative = inhibition, % at 57.5 µM | 410,000 compounds, 4.5% hits | HFF cells, HCMV-luciferase reporter, 72 h; stronger effect = lower value; in the data active = activity change below about -60%; inconclusive = no clear call, values can overlap the other calls; inactive = above about -39%
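HFF cells seeded 16 h at 37C, treated with compounds, infected with luciferase-reporter HCMV at MOI 1 PFU/cell; luciferase read at 72 h post infection, normalized to buffer-only and Salinomycin controls.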
Hits are given with their value; i = inactive; ? = inconclusive; nt = not tested or not shown; + = active, no number; ! = not active in a repeat; [ ] = another dose, or the depositor's remark. A selection: hits, their analogues and other compounds. The true share with any hit is near 9.3%. Unless noted, calls follow the shape of the dose curve; as a rule, active = well fitted curve in the direction sought with a large enough effect; inconclusive = small, poorly fitted or top-dose-only effect, or another doubt; inactive = no such curve, though single readings can be large; an effect the other way counts as inactive or inconclusive.

SMILES | HCV inhibitor | FMDV antiviral | Vaccinia Venus | VACV mCherry inh | Sm TGR inh | HCMV inh
COc1cc(NC(=O)C2CC(c3cccc(OC)c3OC)=NO2)cc(OC)c1OC (configuration not stated) | 1.12µM | ? | nt | nt | i | nt
COCCCNC(=O)C[C@@H]1C[C@@]2(C(=O)OC)CC(C)(C)CC=C2N(Cc2ccc3c(c2)OCO3)C1=O | nt | i | i | i | nt | -62
COc1ccc(C)cc1S(=O)(=O)NCC(c1cccs1)S(=O)(=O)c1ccc(C)cc1 (configuration not stated) | nt | i | i | i | ? | ?
CC1CCc2nc(NC(=O)Cc3cccs3)sc2C1 (configuration not stated) | ? | i | i | nt | i | i
N=c1n(CC(=O)c2ccc([N+](=O)[O-])cc2)c2ccccc2n1Cc1ccc(Cl)cc1 | i | i | nt | nt | i | i
CCC(=O)NC(c1ccc(OC)c(OC)c1)c1cc(Cl)c2cccnc2c1O (configuration not stated) | ? | i | ? | 11µM | i | -110
COc1cc(OC)cc(C(=O)NCC(=O)OCC(=O)N2c3ccccc3NC(=O)C2(C)C)c1 | i | i | i | i | i | -98.4
C[C@]12CCC(=O)C=C1C=CC1C2CC[C@]2(C)C(=O)CCC12 (some centres not stated) | i | i | i | i | nt | -70
CCN(CCNC(=O)Nc1ccc(Cl)cc1)c1ccccc1 | 14.1µM | ? | ? | nt | i | i
Cc1ccc(-c2nc(NC(=O)c3nn(C)cc3[N+](=O)[O-])sc2C)cc1 | 4.47µM | 11.2µM | nt | nt | i | -104.0
CN1CCN(CC(=O)N2N=C(c3cccs3)CC2c2ccco2)CC1 (configuration not stated) | i | i | i | i | i | i
CC(=O)NCCC(=O)Nc1nc(-c2ccccc2Cl)cs1 | i | i | i | i | i | i
O=C(COc1ccccc1F)N1N=C(c2cccs2)CC1c1ccco1 (configuration not stated) | i | i | i | i | 25µM | i
Cn1nnnc1Sc1ncnc2scc(-c3cccc(Br)c3)c12 | nt | i | nt | nt | nt | i
O=C(Nc1c(C(=O)c2ccccc2)oc2ccccc12)c1cc(-c2ccccc2O)n[nH]1 | i | i | ? | ? | i | i
COCCn1c(C)cc(C(=O)COC(=O)CNC(=O)c2ccccc2)c1C | i | 25.1µM | i | i | i | i
Cc1ccc(NS(=O)(=O)c2ccccc2Cl)c2c1CC(C)(C)O2 | i | i | i | i | i | i
CCOc1ccccc1CNC(=O)c1ccc(NC(=O)N2CCSc3ncccc32)cc1 | nt | ? | i | i | i | +
O=C(Nc1ccc(S(=O)(=O)N2C[C@@H]3C[C@@H](C2)c2cccc(=O)n2C3)cc1)c1ccc(F)cc1 | ? | i | i | i | i | i
c1csc(CNc2ncnc3ccc(-c4ccoc4)cc23)c1 | nt | i | nt | nt | i | -92
O=C(NCc1ccc(OC(F)(F)F)cc1)C1CC(c2ccccc2C(F)(F)F)=NO1 (configuration not stated) | i[8.37 µM] | i | i | i | i | i
CC(=O)N1CCCC(c2cc(C(=O)Nc3ccccc3)no2)C1 (configuration not stated) | nt | 35.5µM | i | i | nt | -72.9
c1ccc(CNc2ncnc3sccc23)cc1 | i | ? | nt | nt | i | -94
Cc1cc(C(=O)COC(=O)c2ccc[nH]c2=O)c(C)n1C | i | i | i | i | i | i
O=[N+]([O-])c1ccc(N2CCOCC2)cc1N1CCCCC1 | i | i | nt | nt | i | i
SMILES | HCV inhibitor | FMDV antiviral | Vaccinia Venus | VACV mCherry inh | Sm TGR inh | HCMV inh
O=C(CN1c2cccc3cccc(c23)S1(=O)=O)Nc1ccccc1Br | i | i | nt | nt | nt | i
CC[C@@H]1C(=O)OC[C@@H]1Cc1cncn1C | i | i | i | i | i | i
O=c1[nH]c2cc3c(cc2cc1CN(CCc1ccccc1)Cc1nnnn1C1CCCC1)OCCO3 | nt | nt | nt | nt | 44.7µM | nt
COc1cccc(OCCOc2ccccc2OC(C)C)c1 | ? | i | i | nt | i | i
COc1ccc(S(=O)(=O)N2CCC(C(=O)N[C@@H](C)C(=O)NC3CC3)CC2)cc1 | i | i | i | i | i | i
CCOC(=O)C1CCN(C(=O)c2ccc3nc(-c4ccc(OC)cc4)c(-c4ccc(OC)cc4)nc3c2)CC1 | 25.1µM | i | nt | nt | i | i
Cc1nnc2ccc(N3CCCC3)nn12 | i | i | i | i | i | i
CCOC(=O)c1nnn(-c2nc(N3CCCC3)nc(N3CCCC3)n2)c1-c1ccccc1 | 17.8µM | i | nt | nt | i | i
O=C(c1ccccc1)N1CCc2[nH]nc(-c3ccccc3)c2C1 | i | i | nt | nt | i | i
Cc1ccc(S(=O)(=O)N2CCN(c3ccnc4cc(Cl)ccc34)CC2)cc1 | ? | i | i | i | i | -61
Cc1ccc(/C=C2\SC(N3CCN(C(c4ccccc4)c4ccccc4)CC3)=NC2=O)o1 | ? | ? | i | ? | 35µM | i
CCOC(=O)NC1(NCc2ccccc2)Oc2ccccc2O1 | ? | i | i | i | 32µM | i
COCCn1c(Cc2ccccc2)nnc1SCC(=O)Nc1oc(C)c2c(C)n[nH]c(=O)c12 | i | i | i | i | 50µM | i
O=C(Cn1cnc2ccccc2c1=O)NCC(=O)N1CCOCC1 | i | i | i | i | i | i
CCN(CC)Cc1c(NC(=O)c2ccccc2)sc(C)c1C | i | i | i | i | 8.91µM | i
CCOC(=O)Cc1csc(NC(=O)c2ccc(C)c(S(=O)(=O)N3CCOCC3)c2)n1 | ? | 32µM | nt | nt | i | i
COc1ccc(-c2nn(-c3ccccc3)cc2/C=N/N2C(=O)CSC2=S)cc1 | ? | i | nt | nt | i | -96.2
Cc1ccc(C2=CC(c3ccc(N(C)C)cc3)n3nnnc3N2)cc1 (configuration not stated) | ? | i | i | ? | ? | -76
Nc1c(C(=O)Nc2ccc(Cl)cc2F)sc2nc(-c3cccs3)ccc12 | nt | i | i | i | i | i
Cc1ccc(CN2CCCN(Cc3ccc(Cl)cc3)S2(=O)=O)cc1 | i | i | i | i | i | i
Cc1nc2cc(-c3cccc(F)c3)nn2c(C)c1CCC(=O)Nc1ccccc1C(N)=O | nt | ? | i | i | i | i
CCOCCOC(=O)c1[nH]c2c(c1C)C(=O)CC(c1ccc(N(C)C)cc1)C2 (configuration not stated) | ? | ? | i | ? | i | i
COc1ccc(C2CC(=O)c3c([nH]c(C(=O)OCc4ccccc4)c3C)C2)cc1OC (configuration not stated) | nt | ? | i | i | i | i
Cc1ccc2cc(CN(CCN(C)C)C(=O)Nc3ccc(Cl)cc3)c(=O)[nH]c2c1 | 6.31µM | i | i | i | i | i
CC(=O)Nc1nc2n(n1)C(c1ccccc1)C=C(c1ccccc1)N2 (configuration not stated) | i | nt | i | i | 4µM | nt
O=C(N/N=C/c1ccc[nH]1)c1c[nH]c2ccccc12 | 0.89µM | i | nt | nt | i | i
Cc1onc(-c2ccccc2Cl)c1C(=O)N(C)C1CCCCC1 | i | i | i | ? | i | -66

Screening results as filed in PubChem.
